Where a name gives a salt, the structure may show the parent alone.

The subject of this assay is HEK293FT dCK*-IKZF1. Briefly: relative growth recovery (pomalidomide 10 uM = 100%, DMSO = 0%); higher = more growth rescue (IKZF1 fusion degradation). As to conditions: compound concentration: 5 uM; AraC concentration: 0.3 uM; overnight pretreatment + 4 days AraC. In outline: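 On day 5, whole-well imaging was used to count Hoechst 33342-stained nuclei of HEK293FT cells stably carrying a deoxycytidine kinase–IKZF1 fusion. These cells had received 5 μM compound 2 h after seeding, followed after overnight at 37 °C by a nucleoside suicide substrate at 0.3 μM plus medium for 4 days. Growth recovery was normalised on each plate against a reference degrader and vehicle, which defined 100% and 0%, and values are duplicate means from separate days.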
Take `C[C@H]1[C@H](OC(=O)CCC(=O)O)O[C@@H]2O[C@@]3(C)CC[C@H]4[C@H](C)CC[C@@H]1[C@@]24OO3`: the relative growth recovery was -9.71%. With `Clc1cccc(Cl)c1CSc1nnc(-c2cnccn2)s1` [yoda-1], the relative growth recovery is -4.05%. The figure for `CCCCCCCCCCC(CO)CCCCCCCC` (stereo not drawn) [2-Octyldodecan-1-ol] is -2.31%. The figure for `c1ccc(C2(c3ccccc3)CC2=C2NCCN2)cc1` [cibenzoline] is -0.4%; for `CNCC(O)c1ccc(O)c(O)c1` (racemic) [DL-Adrenaline] it is -4.26%; for `CC(CN(C)C)CN1c2ccccc2Sc2ccccc21` (stereo not drawn) it is -2.14%. The figure for `COc1ccc2nc3cc(Cl)ccc3c(Nc3cc(CN4CCCC4)c(O)c(CN4CCCC4)c3)c2n1` is -10.1%; for `Cc1ccnc(NS(=O)(=O)c2ccc(N)cc2)n1` it is 1.5%; for `O=C1c2ccccc2C(Cc2ccncc2)(Cc2ccncc2)c2ccccc21` it is 5.88%. Take `CC(NCCC(c1ccccc1)c1ccccc1)c1ccccc1` (stereo not drawn) [fendiline]: the relative growth recovery was 2.01%.

With `O=C(CCCCCCC(O)=NO)Nc1ccccc1` [Vorinostat], the relative growth recovery is -10.3%. Next, `O=[N+]([O-])c1ccc(O)c2ncccc12`: -2.33%. Consider `C[n+]1c2cc(N)ccc2cc2ccc(N)cc21.Nc1ccc2cc3ccc(N)cc3nc2c1` [Acriflavine hydrochloride], for which the relative growth recovery is -14%. Regarding `C/C(=N\NC(=S)N1CCC1)c1ccccn1`, the relative growth recovery is -12.9%. Consider `CC(C)n1nc(-c2ccc3oc(N)nc3c2)c2c(N)ncnc21`, for which the relative growth recovery is -12.4%. On to `Cc1cccc(CCN2CCC(C(=O)c3ccc(NS(C)(=O)=O)cc3)CC2)n1`, for which the relative growth recovery was -0.45%.

With `OC(c1cc(C(F)(F)F)nc2c(C(F)(F)F)cccc12)C1CCCCN1` (stereo not drawn), the relative growth recovery is -7.16%. `CCn1c(=O)[nH]c2ccccc21`: the relative growth recovery came out at 0.15%. Next, `O=c1c(-c2ccccc2)c1-c1ccccc1` [diphencyprone]: -11.2%; `COc1ccc(C2CC(c3c(O)cc(C)oc3=O)=NCCS2)c(OC)c1` (stereo not drawn): -10.9%. The figure for `COCCOC(=O)C1=C(C)NC(C)=C(C(=O)OC/C=C/c2ccccc2)C1c1cccc([N+](=O)[O-])c1` (stereo not drawn) [cilnidipine] is -0.035%; for `COC(=O)Nc1nc2ccc(S(=O)c3ccccc3)cc2[nH]1` (stereo not drawn) it is -3.6%; for `C=CCNc1c(O)cc2c(O)c1C[C@@H](C)C[C@H](OC)[C@H](O)[C@@H](C)/C=C(\C)[C@H](OC(N)=O)[C@@H](OC)/C=C\C=C(/C)C(=O)N2` [Retaspimycin (Hydrochloride)] it is -10.9%. Next, `COc1cc(/C=C2\CCC/C(=C\c3ccc(O)c(OC)c3)C2=O)ccc1O` [cyclovalone]: 2.27%; `O=C1[C@H]2CCCC[C@H]2C(=O)N1CCCCN1CCN(c2nsc3ccccc23)CC1` [Perospirone]: 13.7%.

In the case of `O=C(Nc1ccc(Cl)cc1)Nc1ccc(Cl)c(Cl)c1` [Triclocarban], the relative growth recovery was -1.68%.

Turning to `CC1(C)C(=O)N=C2C1=C(O)C(=O)c1ccccc12`, the relative growth recovery is -12.4%. The figure for `Cc1cc([C@H](C(=O)N2C[C@H](O)C[C@H]2C(=O)N[C@@H](CC(=O)N2CCC(C#Cc3ccc(C(=O)N[C@H]4C(C)(C)[C@H](Oc5ccc(C#N)c(Cl)c5)C4(C)C)cc3)CC2)c2ccccc2)C(C)C)on1` is -0.74%; for `Oc1ccc(/C=C/c2cc(O)cc(O)c2)cc1` [Resveratrol] it is 2.06%. Next, `CC[C@H](CO)Nc1nc(Nc2cccc(-c3ccccn3)c2)c2ncn(C(C)C)c2n1`: -2.95%; `CCN1CCN(Cc2ccc(-c3cc4c(N[C@H](C)c5ccccc5)ncnc4[nH]3)cc2)CC1`: -8.18%. The figure for `O=C1C=Cc2cc(Br)ccc2C1=O` [bonaphthone] is -2.85%; for `CCC1/C=C(\C)CC(C)CC(OC)C2OC(O)(C(=O)C(=O)N3CCCCC3C(=O)OC(/C(C)=C/C3CCC(O)C(OC)C3)C(C)C(O)CC1=O)C(C)CC2OC` (stereo not drawn) [Ascomycin (FK520)] it is 13.5%; for `CC1(S(=O)(=O)[O-])CC(=O)c2ccccc2C1=O` (stereo not drawn) [menadione-bisulfite] it is -7.9%.

In the case of `CCC(=N\O)/C(C)=C/c1ccc(F)cc1`, the relative growth recovery was -0.58%. Next, `CCCNC(=O)NS(=O)(=O)c1ccc(Cl)cc1`: 1.51%; `CCOC(=O)C1=C(C)NC(C)=C(C(=O)OC)C1c1cccc([N+](=O)[O-])c1` (stereo not drawn): 2.87%; `COc1cc([C@@H]2c3cc4c(cc3[C@@H](O[C@@H]3O[C@@H]5CO[C@@H](C)O[C@H]5[C@H](O)[C@H]3O)[C@H]3COC(=O)[C@H]23)OCO4)cc(OC)c1OP(=O)(O)O` [Etoposide phosphate]: -13%.

The values are drawn from the supplement of paper PMC12340641.
